Bioassay records deposited in PubChem by The Scripps Research Institute Molecular Screening Center.
Shown are actives, neighbours in structure and some others; about 3.4% of the full set was active somewhere.
GPR151 ag – activators of human GPR151 | Q8TDV0 | PathHunter beta-arrestin GPR151 cells, luminescence | activation, % at 11.2 µM | 1% of 650,000 active | AID 1508602; in the data active means activation above about 4.9%;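 further: 0% = median of compound wells and 100% = cells with positive control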
FBW7 act – human FBW7 E3 ligase activation, primary screen. AlphaScreen FBW7–phospho-cyclin E peptide binding, activator screen. normalized activity (activation), % at 26.1 µM. 0.13% of 650,000 active. AID 1259310; in the data active means normalized activity above about 1.9%;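 further: purified mutant Fbw7 with reduced substrate affinity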
Target sequence (Q969H0 whole entry, looked up): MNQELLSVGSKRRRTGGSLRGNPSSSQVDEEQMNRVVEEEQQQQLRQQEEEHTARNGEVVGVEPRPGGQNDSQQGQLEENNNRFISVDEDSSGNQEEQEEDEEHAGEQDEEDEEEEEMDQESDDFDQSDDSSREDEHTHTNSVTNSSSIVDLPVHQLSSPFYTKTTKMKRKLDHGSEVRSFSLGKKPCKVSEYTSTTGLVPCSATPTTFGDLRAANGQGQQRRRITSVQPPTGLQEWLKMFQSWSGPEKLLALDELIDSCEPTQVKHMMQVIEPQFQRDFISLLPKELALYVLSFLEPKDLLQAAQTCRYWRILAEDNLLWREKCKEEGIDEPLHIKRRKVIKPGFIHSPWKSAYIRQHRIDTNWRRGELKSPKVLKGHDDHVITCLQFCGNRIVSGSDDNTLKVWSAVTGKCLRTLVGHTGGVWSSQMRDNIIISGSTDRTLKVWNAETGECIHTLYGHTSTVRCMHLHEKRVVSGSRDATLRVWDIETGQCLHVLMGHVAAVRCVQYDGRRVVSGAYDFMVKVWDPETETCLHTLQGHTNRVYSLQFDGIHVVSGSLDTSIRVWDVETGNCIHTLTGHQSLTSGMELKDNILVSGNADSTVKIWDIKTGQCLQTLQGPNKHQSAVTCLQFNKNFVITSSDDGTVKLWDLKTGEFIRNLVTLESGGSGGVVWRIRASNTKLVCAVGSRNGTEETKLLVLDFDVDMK
TEAD-YAP inh – TEAD-YAP interaction inhibition. AID 1259422. HEK-TIYL cells, TEAD-Gal4/YAP UAS-luciferase luminescence. 1.4% of 640,000 active. inhibition, % at 9.12 µM; in the data active means inhibition above about 32%;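 further: 0% = median of test compound wells and 100% = reference inhibitor wells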
MITF primary – inhibitors of human MITF; O75030; AlphaScreen MITF homodimerization, bead proximity signal; inhibition, % at 2.6 µM; 0.91% of 650,000 active; in the data active means inhibition above about 50%;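 further: 0% = vehicle wells with protein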
An asterisk follows results filed as active.

SMILES | GPR151 ag | FBW7 act | TEAD-YAP inh | MITF primary
COc1ccc(OC)c(C2C(C#N)=C(N)N(N(C)C)C3=C2C(=O)CC(c2ccccc2)C3)c1 (stereo not given) | -1 | 0 | 57* | 6
OCCC1CN(Cc2ccc3c(c2)OCCO3)CCN1Cc1ccc(F)cc1 (stereo not given) | -1 | 0 | 0 | -2
COc1ccc(-n2nnnc2C2(Nc3ccc(I)cc3)CCCCC2)cc1 | -1 | 0 | 4 | 12
Nc1ccc2oc(-c3ccccc3Br)nc2c1 | -1 | 1 | 25 | 6
CCN1CCc2c(sc(NC(=O)c3ccc(S(=O)(=O)N(CC)CC)cc3)c2-c2nc3ccccc3s2)C1 | 0 | 0 | -1 | 5
CC(=O)Nc1cc(-c2nc3cccnc3s2)ccc1C | 0 | 1 | -31 | 5
COc1ccccc1C1=NN(c2nc(-c3ccccc3)c3cc(Cl)ccc3n2)C(c2ccco2)C1 (stereo not given) | 0 | 0 | 5 | 0
O=C(NCC(c1cccs1)N1CCOCC1)c1ccc([N+](=O)[O-])o1 (stereo not given) | 1 | 0 | 55* | 3
CCCCC1=NN2C(=N)/C(=C/c3ccc(OCCOc4ccccc4Cl)cc3)C(=O)N=C2S1 | 0 | 0 | 5 | -8
CCN(CC)c1ccc(-c2c3cc(O)c(=O)cc-3oc3cc(O)c(O)cc23)cc1 | -2 | 0 | 10 | 110*
COc1ccc(C=C(C(=O)Nc2ccccc2OC)C(=O)Nc2ccccc2OC)cc1O | 1 | 0 | 57* | 3
Nc1c(C(=O)Nc2nccs2)sc2nc3c(cc12)CCC3 | -1 | 0 | 56* | 3
Cn1cc(-c2nc(Nc3ccc(-n4cnc(N5CCC(O)CC5)n4)cc3)ncc2F)cn1 | 0 | 0 | 85* | -5
c1ccc(COc2ccc(CN3CCOCC3)cc2)cc1 | -4 | 0 | 71* | -14
COc1cccc(CNC(=O)C2CCN(c3nc4ccccc4n4cccc34)CC2)c1OC | 0 | 0 | 4 | 7
O=C(CSc1ncnc2sc(-c3ccccc3)cc12)Nc1ccccc1F | 0 | 0 | -2 | 13
CC(C)n1cnc2c(Nc3ccc(F)cc3)ncnc21 | -6 | 0 | 54* | 18
Cc1ncn(-c2ccc(Nc3nccc(-c4ccc(C#N)c(N5CCC(O)CC5)c4)n3)cc2)n1 | 0 | 0 | 69* | 31
COc1ccc(CCNc2nc(N3CCN(c4ccccn4)CC3)nc3c2ncn3-c2ccsc2)cc1 | 1 | 0 | 3 | 0
CCOC(=O)c1cnc(N2CCOCC2)[nH]c1=O | -1 | 0 | -5 | 5
CN(C)c1ccc(C2N(C)c3ccccc3N2C)cc1 | 0 | 0 | 47* | 8
CCCCN(CCCC)C(=N)N=C(N)N | 0 | 0 | -3 | -5
CCCCCCC1(O)C(C)C(c2ccc(N(C)C)cc2)NC(c2ccc(N(C)C)cc2)C1C (stereo not given) | 0 | -1 | -11 | 61*
O=C(CCc1cccs1)NCC1CCC2(CCN(C(=O)c3ccc(F)cc3)CC2)O1 (stereo not given) | 0 | -1 | -2 | -1
NC(=O)c1c(NC(=O)c2cc3ccccc3o2)sc2c1CCCC2 | -5 | 0 | 46* | -14
SMILES | GPR151 ag | FBW7 act | TEAD-YAP inh | MITF primary
NC(=O)c1ccccc1Nc1cc(NC(=O)Cc2ccc([N+](=O)[O-])cc2)ncc1C(F)(F)F | 1 | 0 | 96* | 2
COc1ccc(C(=O)N2CCN(C(=O)c3cccnc3)CC2)cc1 | 0 | 0 | 7 | 6
N#Cc1ccccc1NC(=O)CSc1nnc(-c2ccccc2)o1 | 2 | 0 | -14 | 6
CC1CN(c2ncn(-c3ccc(Nc4ncc5ccc(-c6cnn(C)c6)c(Cl)c5n4)cc3)n2)CC(C)O1 (stereo not given) | 0 | 0 | 57* | 21
Clc1cccc(Nc2nc3nonc3nc2N2CCCCC2)c1 | 0 | 0 | 43* | 6
COc1ccc(/C=C2\SC(=O)NC2=Nc2ccccc2)c(OC)c1 | 2 | 0 | 47* | 13
COc1ccc2c(c1)CC(c1nc3ncc(-c4cn[nH]c4)cc3[nH]1)CO2 (stereo not given) | -1 | 0 | 6 | 11
CN1CCN(CCC(=O)N/N=C/c2ccc(O)cc2O)CC1 | 0 | 0 | 1 | -77
O=[N+]([O-])c1ccc(CN2CCC(O)CC2)cc1 | -1 | 0 | -6 | 18
CCN1/C(=C/C(C)=C/c2sc3ccccc3[n+]2CCO)Sc2ccccc21 | -1 | 0 | 39* | 44
COc1ccccc1-n1c(=S)sc2c(=O)n(Cc3ccccc3)c(SCc3cccc([N+](=O)[O-])c3)nc21 | 2 | 0 | 2 | 0
Fc1ccccc1-c1cnn2c(NCc3ccccn3)ccnc12 | 0 | 2.2* | -21 | -1
CC(=O)Oc1ccc(C)c2ccc(/C=C/c3ccccc3[N+](=O)[O-])nc12 | 1 | 0 | -25 | 8
CC(C)CCOC(=O)C[N+](C)(C)CCOC1CC2CCC1(C)C2(C)C (stereo not given) | 0 | 0 | 37* | -13
CC(=O)N1CCc2cc(C(=O)CN3CCOCC3)ccc21 | 0 | 0 | -4 | -4
CCCNc1cc(-c2c(C)nn(C)c2C)nc(N)n1 | 1 | 0 | 40* | -7
COc1cccc(N=C2NC(=O)/C(=C/c3ccc(OC)c(OC)c3)S2)c1 | -1 | 0 | 48* | -6
CCOC(=O)c1c(Cl)nc(Cl)c(Cl)c1Nc1cccc(F)c1 | 1 | 0 | 44* | -10
Cc1cc(I)ccc1NC(=O)c1ccc(N2CCCC2=O)cc1 | -3 | 0 | -8 | -2
Cn1cccc1CC(=O)N/N=C/c1ccc(C(=O)O)cc1 | -1 | 0 | -2 | 7
CC1=C(C(=O)OC2CCCCC2)C(c2ccc(F)cc2)C2=C(CC(c3ccccc3)CC2=O)N1 (stereo not given) | 0 | 1.9* | 9 | 14
COc1cc(CN2CCc3ccccc3C2)cc(OC)c1OC | -2 | 0 | 10 | 1
CS(=O)(=O)N1CCN(Cc2ccccc2)CC1 | -1 | 0 | -5 | 4
c1ccc(-c2cc(NC3CC3)nc(-c3ccccn3)n2)cc1 | -1 | -1 | 92* | 6
NC(=O)c1ccc2nc(-c3ccccc3)sc2c1 | -11 | 0 | 73* | 1
SMILES | GPR151 ag | FBW7 act | TEAD-YAP inh | MITF primary
CCCNc1nc(-c2ccc(N3CCOCC3)nc2)nc2c1ncn2Cc1ccc(C(F)(F)F)cc1 | 0 | 0 | 2 | -3
COc1cccc(/C=N/NC(=O)COc2ccccc2)c1O | -1 | -1 | 2 | -5
O=C(N/N=C/c1ccco1)C(=O)N1CCCCCC1 | 1 | 0 | 0 | 7
COc1cc(/C=C(\C#N)C(=O)c2ccc(O)c(O)c2)cc(I)c1O | -1 | 0 | -1 | 85*
N#Cc1nc(COc2ccc(Br)cc2)oc1NCc1ccco1 | 1 | 23* | 6 | 5
CC(NC(=O)c1cc(COc2ccc3ncccc3c2)on1)c1ccc(F)cc1 (stereo not given) | 2 | 0 | 38* | 10
O=S(=O)(c1ccc(-c2csc(=Nc3ccccc3)n2Cc2ccc3c(c2)OCO3)cc1)N1CCOCC1 | -2 | 0 | -6 | -4
